Each structure is given as a SMILES string. About 83,000 compounds went through this panel and 20% of them were active in at least one assay; those are over-represented in the sample as a whole.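 Activity criterion: percent growth below 10, measured after cells in 96-well plates were exposed to a single compound concentration for 48 hours.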 The source made the active and inactive calls.

In this test the test system is RPMI-8226 leukemia. Put plainly: NCI-60 one-dose screen, 48 h (100 = growth as untreated, 0 = no growth, -100 = all killed). The following applies: 10 µM unless noted.
Consider `COc1ccc(NC(=O)c2sc3c(=O)[nH]c(C(F)(F)F)nc3c2C)cc1`, for which the growth was 95% (inactive).

Turning to `O=C(Nc1cccc(Cl)c1)Nc1ccccc1Cl`, the growth was 55.9% (inactive).

On to `NC(=O)N/N=C\c1ccc([N+](=O)[O-])o1`, for which the growth was 86% (inactive).

Take `CCN(CC)Cc1cc(Nc2ccnc3ccc(OC)cc23)ccc1O`: the growth is 48.5% (inactive).

For the molecule `CC(C)(C)c1nn(-c2ccccc2)c2c1C(=O)CSC(c1ccc3c(c1)OCO3)N2` (centres undefined), the growth was 102% (inactive).

Take `CN(C)N1C(=O)c2c(Cl)c(Cl)c(Cl)c(Cl)c2C1=O`: the growth is 97% (inactive).

Turning to `O=c1c2cc(Cl)ccc2oc2ccc(OCCCCCN3CCCCC3)cc12`, the growth is 38% (inactive).

For `C=CCOc1ccc2c(C)cc(=O)oc2c1`, the growth was 93.8% (inactive).

Regarding `O=C(CSc1nc2c(n1Nc1ccccc1)-c1ccccc1SC2)Nc1nccs1`, the growth was 90.7% (inactive).

With `CCNC(=O)c1ccc2c(c1)nc(-c1ccc(Cl)cc1)n2-c1cc(C(C)(C)C)[nH]n1`, the growth is 76.5% (inactive).

In the case of `CC(C)CC1NC(=O)C(CC(C)C)N(CO)C1=O` (centres undefined), the growth was 81.1% (inactive).

For `CCn1c(=O)c(C(=O)NCCCO)c(O)c2ccccc21`, the growth was 122% (inactive).

With `COc1cc(NCC(O)CN(CC(C)C)CC(C)C)c2ncccc2c1` (centres undefined), the growth is 37.6% (inactive).

As to `CC(=O)Nc1ccc(/C=N/N2CCCCCC2)cc1`, the growth is 116% (inactive).

As for `O=c1oc2ccccc2cc1-c1cc(-c2ccc(-c3cc(-c4cc5ccccc5oc4=O)nc(-c4cc5ccccc5oc4=O)c3)cc2)cc(-c2cc3ccccc3oc2=O)n1`, the growth was 98.2% (inactive).

Take `CCN(CC)c1ccc(/C=N/N=C(N)N)cc1`: the growth was 3.74% (active).

For `Cc1ccc(C)c2c1SC1=NNC(Oc3ccc(Cl)cc3)=C(C#N)C(=N)N12`, the growth was 98.7% (inactive).

Consider `CCOC(=O)C(Cc1ccccc1)n1c(O)c(/C=N/c2ncc(Cc3ccc(Cl)cc3Cl)s2)sc1=S` (centres undefined), for which the growth was -7.55% (active).

Regarding `COc1ccc(-c2cnc(-c3ccncc3-c3cccc(OC)c3)o2)cc1`, the growth was 8.95% (active).

For `Cc1ccc(OC2=C(C#N)C(=N)N3C(=NN2)Sc2c(C)ccc(C)c23)cc1`, the growth is 105% (inactive).

With `O=C(Nc1ccncc1)C(=O)c1cn(S(=O)(=O)c2cccc(Cl)c2F)c2ccccc12`, the growth is 50.2% (inactive).

For the molecule `CN1C(=O)NC(Cc2c[nH]c3c(Cl)cccc23)C1=O` (centres undefined), the growth is 119% (inactive).

For the molecule `COc1ccc(C(=O)OC2C(OC3C(O)COC(O[C@H]4C[C@H]5[C@@H]6CC=C7C[C@@H](O)CC[C@]7(C)[C@H]6CC[C@]5(C)[C@H]4[C@H](C)C(=O)CCC(C)C)C3OC(C)=O)OCC(O)C2O)cc1` (some centres undefined), the growth was -29.1% (active).

On to `C[C@@H]1N=C(c2ccc3ccccc3c2)Nc2nc3ccccn3c2C1=O`, for which the growth is 43.8% (inactive).

For the molecule `O=[N+]([O-])c1ccc(N=Nc2c(NNc3ccc([N+](=O)[O-])cn3)cc(S(=O)(=O)O)c3ccccc23)nc1`, the growth was 90% (inactive).

Take `CS(=O)(=O)c1ccc(C(=O)N/N=C/c2ccccc2Cl)cc1`: the growth was 115% (inactive).

For the molecule `CC1=C(O)C(=O)CC1`, the growth was 110% (inactive).

With `O=C(N/N=C/c1ccc([N+](=O)[O-])cc1)c1ccccc1Nc1ccnc(C(F)(F)F)c1`, the growth is 11.2% (inactive).

Consider `Cc1ccc(C(CN(C)C)C(=O)c2ccccc2)cc1` (centres undefined), for which the growth was -41% (active).

For `CN1CCC2(CC1)N=C(SCC(=O)Nc1cnc3ccccc3c1)C(c1ccc(Br)cc1)=N2`, the growth is -7.88% (active).

For `Nc1c(C(=O)C[C@@H](N)CO)ccc2c1C(=O)CCO2`, the growth was 19.2% (inactive).

As to `Cc1ccncc1NC=O`, the growth was 99.9% (inactive).

On to `Cc1c2c(cc3c1[nH]c1ccccc13)C=NCC2`, for which the growth was 87% (inactive).

For `O=S1(=O)NCCCN1CCNc1nccc(-c2c(-c3cccc(O)c3)nc3sccn23)n1`, the growth was 107% (inactive).

For the molecule `CCc1c(C)c2ccc(O)c(-c3cc(-c4ccccc4)c(C#N)c(=O)[nH]3)c2oc1=O`, the growth was 81% (inactive).

Take `COc1ccc2nc3cc(Cl)ccc3c(NC(=O)CSc3ccc(Cl)cc3)c2c1`: the growth is -41.4% (active).

Regarding `C=CC(=O)N1CN(C(=O)C=C)CN(C(=O)C=C)C1`, the growth was 84.6% (inactive).

`CCCC(CCC)(C(N)=O)C(=O)O`: the growth was 112% (inactive).

In the case of `C=CCCCCOc1cccc(/C=C2\N=C3SCCCN3C2=O)c1`, the growth was 103% (inactive).

These data come from PubChem BioAssay (NCI).
